According to PMC7862700, “An all-to-all approach to the identification of sequence-specific readers for epigenetic DNA modifications on cytosine”:

What was measured:
Experiment in all cases: DAPPL (digital affinity profiling via proximity ligation, sequencing); 10 mM Tris-HCl pH 7.5, 50 mM NaCl, 1 mM DTT, 4% glycerol, room temperature, 30 min; GST-TFs on glutathione beads, 16-mer random dsDNA library, 0.1% formaldehyde crosslink after washing; high values mean tight binding
Settings in all cases: protein: recombinant; tags: N-terminal GST; dsDNA, one strand shown
FLI1 = target: T1, FLI1 (Homo sapiens, UniProt Q01543 1-452)
T1 sequence: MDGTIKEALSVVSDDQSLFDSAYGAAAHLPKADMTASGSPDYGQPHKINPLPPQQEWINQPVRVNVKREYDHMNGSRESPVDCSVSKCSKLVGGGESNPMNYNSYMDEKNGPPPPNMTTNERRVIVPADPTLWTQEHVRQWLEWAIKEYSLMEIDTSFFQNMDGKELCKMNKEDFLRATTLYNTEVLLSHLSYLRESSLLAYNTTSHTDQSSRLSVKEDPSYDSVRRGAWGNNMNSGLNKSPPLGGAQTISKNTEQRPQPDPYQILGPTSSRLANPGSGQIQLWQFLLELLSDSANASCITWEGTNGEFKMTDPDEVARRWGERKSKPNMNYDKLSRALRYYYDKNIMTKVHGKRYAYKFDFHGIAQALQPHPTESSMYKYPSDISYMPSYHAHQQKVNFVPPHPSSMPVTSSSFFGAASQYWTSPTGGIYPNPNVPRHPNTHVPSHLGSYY
In short: (§1)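 A tag-only sample was pooled with DNA-barcoded human transcription factors that had been expressed in yeast as GST fusions and captured on glutathione beads. The pools were incubated for 30 min at room temperature with 200 nmole of a random double-stranded 16-mer DNA library in Tris/NaCl/DTT/glycerol buffer, then washed, crosslinked with 0.1% formaldehyde, proximity-ligated (BsaI/T4 ligase, 1 h, 37 °C), PCR-amplified and sequenced on an Illumina NextSeq500. Binding signal is each hexamer's read frequency for a factor divided by its frequency for the tag-only sample.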

ELK1 = target: T2, ELK1 (Homo sapiens, UniProt P19419 1-428)
T2 sequence: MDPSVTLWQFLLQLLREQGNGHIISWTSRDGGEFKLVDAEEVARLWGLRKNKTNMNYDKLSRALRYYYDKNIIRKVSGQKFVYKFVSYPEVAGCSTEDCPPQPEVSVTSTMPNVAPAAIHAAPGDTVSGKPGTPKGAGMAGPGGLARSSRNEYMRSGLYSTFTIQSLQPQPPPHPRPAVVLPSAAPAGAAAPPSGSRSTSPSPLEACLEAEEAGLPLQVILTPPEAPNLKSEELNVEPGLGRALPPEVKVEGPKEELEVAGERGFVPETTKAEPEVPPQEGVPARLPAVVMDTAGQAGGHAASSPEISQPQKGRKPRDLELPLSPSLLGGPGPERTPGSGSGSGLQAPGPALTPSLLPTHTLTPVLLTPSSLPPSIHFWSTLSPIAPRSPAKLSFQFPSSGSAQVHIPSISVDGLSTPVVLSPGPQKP
In short: as §1

GABPA = target: T3, GABPA (Homo sapiens, UniProt Q06546 1-454)
T3 sequence: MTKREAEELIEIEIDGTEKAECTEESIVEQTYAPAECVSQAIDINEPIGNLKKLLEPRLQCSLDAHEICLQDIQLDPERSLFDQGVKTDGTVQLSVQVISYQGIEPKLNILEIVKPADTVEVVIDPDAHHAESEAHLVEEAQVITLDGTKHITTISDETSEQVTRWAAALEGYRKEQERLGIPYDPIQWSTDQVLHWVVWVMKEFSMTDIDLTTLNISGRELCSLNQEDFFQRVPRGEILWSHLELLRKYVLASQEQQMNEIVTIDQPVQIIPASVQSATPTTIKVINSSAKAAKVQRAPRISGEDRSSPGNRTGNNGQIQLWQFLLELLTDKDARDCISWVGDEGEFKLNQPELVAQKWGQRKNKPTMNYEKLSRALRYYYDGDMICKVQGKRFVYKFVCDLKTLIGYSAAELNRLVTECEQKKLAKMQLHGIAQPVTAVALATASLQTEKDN
In short: as §1

ERG = target: T4, ERG (Homo sapiens, UniProt P11308 1-479)
T4 sequence: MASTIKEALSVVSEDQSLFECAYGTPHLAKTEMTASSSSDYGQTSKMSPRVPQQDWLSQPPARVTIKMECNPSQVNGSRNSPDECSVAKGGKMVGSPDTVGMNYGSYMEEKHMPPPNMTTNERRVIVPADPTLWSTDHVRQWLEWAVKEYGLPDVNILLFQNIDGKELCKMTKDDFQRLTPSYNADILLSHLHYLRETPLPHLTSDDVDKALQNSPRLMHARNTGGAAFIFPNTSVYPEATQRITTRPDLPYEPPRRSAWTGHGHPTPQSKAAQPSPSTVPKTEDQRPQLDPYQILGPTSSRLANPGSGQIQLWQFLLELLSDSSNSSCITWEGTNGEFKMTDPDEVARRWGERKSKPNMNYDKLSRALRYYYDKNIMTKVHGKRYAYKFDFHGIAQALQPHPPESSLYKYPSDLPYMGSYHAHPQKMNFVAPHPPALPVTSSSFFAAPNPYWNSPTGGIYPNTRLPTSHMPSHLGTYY
In short: as §1

ELF1 = ELF1 (Homo sapiens, UniProt P32519 1-619)
In short: as §1

EHF = target: T5, EHF (Homo sapiens, UniProt Q9NZC4 1-300)
T5 sequence: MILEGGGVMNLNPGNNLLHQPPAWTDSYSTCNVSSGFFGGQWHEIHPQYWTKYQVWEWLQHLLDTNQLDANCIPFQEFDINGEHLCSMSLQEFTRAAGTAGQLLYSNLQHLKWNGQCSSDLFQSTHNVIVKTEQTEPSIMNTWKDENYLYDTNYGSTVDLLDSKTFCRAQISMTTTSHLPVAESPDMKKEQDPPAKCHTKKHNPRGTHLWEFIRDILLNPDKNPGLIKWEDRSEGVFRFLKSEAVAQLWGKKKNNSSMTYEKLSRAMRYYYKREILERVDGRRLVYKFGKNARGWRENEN
In short: as §1

SPI1 = SPI1 (Homo sapiens, UniProt P17947 1-270)
In short: as §1

SPIB = SPIB (Homo sapiens, UniProt Q01892 1-262)
In short: as §1

ELK3 = target: T6, ELK3 (Homo sapiens, UniProt P41970 1-407)
T6 sequence: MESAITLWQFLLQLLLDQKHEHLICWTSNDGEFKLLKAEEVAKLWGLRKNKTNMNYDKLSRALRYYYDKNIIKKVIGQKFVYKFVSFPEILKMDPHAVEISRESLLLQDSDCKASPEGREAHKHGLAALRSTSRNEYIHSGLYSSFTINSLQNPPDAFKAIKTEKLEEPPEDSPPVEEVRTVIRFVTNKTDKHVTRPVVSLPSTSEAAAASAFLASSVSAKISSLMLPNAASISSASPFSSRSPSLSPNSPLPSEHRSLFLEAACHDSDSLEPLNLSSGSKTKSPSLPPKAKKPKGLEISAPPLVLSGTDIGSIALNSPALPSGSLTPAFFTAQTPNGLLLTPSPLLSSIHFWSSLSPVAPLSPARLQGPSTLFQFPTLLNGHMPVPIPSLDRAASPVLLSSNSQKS
In short: as §1

SPIB, sequence (Q01892 whole entry): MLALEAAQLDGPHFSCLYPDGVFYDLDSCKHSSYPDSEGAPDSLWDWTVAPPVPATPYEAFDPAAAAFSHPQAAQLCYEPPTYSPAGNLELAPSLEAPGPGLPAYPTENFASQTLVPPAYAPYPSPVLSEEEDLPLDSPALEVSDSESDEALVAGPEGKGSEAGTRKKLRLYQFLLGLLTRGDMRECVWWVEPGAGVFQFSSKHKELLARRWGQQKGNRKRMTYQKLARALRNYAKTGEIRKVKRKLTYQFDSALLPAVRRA
ELF1, sequence (P32519 whole entry): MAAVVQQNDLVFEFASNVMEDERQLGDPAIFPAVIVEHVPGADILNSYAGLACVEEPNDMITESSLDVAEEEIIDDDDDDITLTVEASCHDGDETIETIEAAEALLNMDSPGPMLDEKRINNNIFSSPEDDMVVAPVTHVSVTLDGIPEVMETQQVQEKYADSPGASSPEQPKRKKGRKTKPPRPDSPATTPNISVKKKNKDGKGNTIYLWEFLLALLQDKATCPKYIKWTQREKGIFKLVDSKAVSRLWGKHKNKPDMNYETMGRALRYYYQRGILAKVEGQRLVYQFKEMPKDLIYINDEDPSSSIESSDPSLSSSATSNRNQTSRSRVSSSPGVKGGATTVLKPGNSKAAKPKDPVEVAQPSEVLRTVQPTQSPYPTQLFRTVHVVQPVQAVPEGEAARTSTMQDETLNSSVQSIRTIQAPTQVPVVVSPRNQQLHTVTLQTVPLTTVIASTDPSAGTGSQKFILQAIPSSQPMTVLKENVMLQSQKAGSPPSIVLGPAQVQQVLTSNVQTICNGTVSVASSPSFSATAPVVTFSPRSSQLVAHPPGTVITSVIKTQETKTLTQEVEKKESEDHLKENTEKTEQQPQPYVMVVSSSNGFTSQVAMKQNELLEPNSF

In the case of TAAATC, the binding signal (FLI1) is reported as 1.15 fold enrichment (6-mer frequency, TF over GST control), the binding signal (ELK1) is reported as 1.28 fold enrichment (6-mer frequency, TF over GST control) and the binding signal (GABPA) is reported as 1.24 fold enrichment (6-mer frequency, TF over GST control). The binding signal (ERG) was 1.2 fold enrichment (6-mer frequency, TF over GST control), the binding signal (ELF1) was 1.23 fold enrichment (6-mer frequency, TF over GST control) and the binding signal (EHF) was 1.17 fold enrichment (6-mer frequency, TF over GST control). The binding signal (SPI1) was 1.21 fold enrichment (6-mer frequency, TF over GST control), the binding signal (SPIB) was 1.12 fold enrichment (6-mer frequency, TF over GST control) and the binding signal (ELK3) was 1.35 fold enrichment (6-mer frequency, TF over GST control).
